# Hits are enriched below; roughly 19% of the tested compounds scored in any of these assays.
# HT1080 IDH1KD tx = toxicity to HT-1080 IDH1 knockdown cells (counter line); HT-1080 IDH1 knockdown viability, ATP luminescence, 48 h; hit rate 2% among 360,000; Potency, µM (top dose mostly 46.1 µM), without a hit: top-dose activity, negative = toxicity, actives largely listed as cytotoxic;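 further: potency means the concentration at half of the fitted maximal effect; 0% = DMSO wells and -100% = cell-free medium wells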
#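 HT-1080-IDH1KD cells (IDH1 knocked down), 750/well in RPMI with 5% FBS, treated with compound 48 h at 37 degrees C. Viability by CellTiter-Glo luminescence, normalised to DMSO and no-cell wells; concentration-response curves classed.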
# ELG1 repair inh = blocks ELG1-dependent DNA repair in HEK293T cells; HEK293T ELG1-luciferase reporter, luminescence, 16 h; DNA damage induced by 5-fluorouridine; Potency, µM (highest dose often 46.1 µM), for inactives: at the highest dose activity change, negative = inhibition, actives largely listed as inhibitors; hit rate 2.3% among 330,000; further: potency means the concentration at half of the fitted maximal effect; nearly all actives have a fitted effect of over 55% in size
#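 Quantitative HTS, concentration-response format. 2,000 cells/well co-treated with 5-fluorouridine and compound, 16 hr in 5% CO2 at 37 °C; ONE-Glo luminescence read after 30 min.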
# HT1080NT lethal = kills 2HG-producing HT-1080-NT fibrosarcoma cells | HT-1080-NT fibrosarcoma viability, CellTiter-Glo ATP luminescence, 48 h | Potency, µM (series often up to 46.1 µM), without a hit: at the top dose activity, negative = less viability, most hits filed as cytotoxic | hit rate 1.6% among 360,000 | AID 686970;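 further: NT is the 2HG producing partner of a matched IDH1 knockdown line; potency means the concentration at half of the fitted maximal effect; 0% = DMSO-treated cells and -100% = media-only wells without cells; nearly all actives have a fitted effect of over 55% in size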
#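 Fibrosarcoma NT cells, 750 per well in 5% FBS RPMI, were exposed to compound for 48 hours. Viability: CellTiter-Glo luminescence.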
# IL1B secr inh = inflammasome signaling inhibition, IL-1 beta readout. activity change, % at 57.5 µM. THP-1 LPS/ATP IL-1B secretion, AlphaLISA, 16 h; stronger effect = lower value. AID 743279. hit rate 4.7% among 360,000; in the data active means activity change below about -50%; inconclusive means mostly about -30% to -49%
#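 Secreted IL-1B measured by AlphaLISA bead assay after 16 h compound exposure of THP-1 cells; compounds (final up to 57.5 uM) added 1 h before LPS (250 ng/mL) and ATP (1.25 mM) stimulation; lower signal means less secretion.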
# TDP1 cell noCPT = qHTS for Inhibitors of human tyrosyl-DNA phosphodiesterase 1 (TDP1): qHTS in cells in absence of CPT; Potency, µM (top dose mostly 46.2 µM), without a hit: at the highest dose activity change, negative = growth inhibition, hits mostly inhibitors; DT40 Tdp1-/- hTDP1 cells, no CPT, ATP luminescence, 48 h; AID 686978, 2013; hit rate 15% among 420,000; further: potency means the concentration at half of the fitted maximal effect; nearly all actives have a fitted effect of over 55% in size
#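 Compound effects on proliferation are scored in DT40 Tdp1-/-;hTDP1 cells in the absence of CPT. ATP levels (CellTiter-Glo luminescence) are recorded after a ≥48 hr, 37 °C incubation.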
# TDP1 cell CPT = DT40-hTDP1 cell growth loss with CPT | chicken DT40 Tdp1-/-;hTDP1 cells + 20 nM CPT, ATP luminescence, 48 h | Potency, µM (series often up to 46.2 µM), for the others: at the highest dose activity change, negative = growth inhibition, most hits filed as inhibitors | hit rate 12% among 420,000 | AID 686979; further: potency means the concentration at half of the fitted maximal effect; nearly all actives have a fitted effect of over 55% in size
#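 Chicken DT40 Tdp1-/- cells complemented with human TDP1, 400 cells/well, exposed to compounds plus 20 nM camptothecin for at least 48 h at 37 C; viability read as ATP content by CellTiter-Glo luminescence.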
# Active calls of the source: *; ? = inconclusive; . = no result given; [ ] = dose if it differs, or a comment. Unless noted, the call rests on the fitted dose curve; in most records, active means well fitted curve in the direction sought with a large enough effect; inconclusive means small, poorly fitted or top-dose-only effect, or another doubt; inactive means no such curve, though single readings can be large; an effect the other way counts as inactive or inconclusive. Unless noted, on the % scale 0 is the no-effect control and ±100 the full control effect.
SMILES,HT1080 IDH1KD tx,ELG1 repair inh,HT1080NT lethal,IL1B secr inh,TDP1 cell noCPT,TDP1 cell CPT
CC(=O)CC[N+](C)(C)C,?,.,-7.5%,-96.3*,14.6µM*,13µM*
CC(C)[C@H](NS(=O)(=O)c1ccccc1)C(=O)Nc1ccccc1N1CCOCC1,3.4%,8.5%,2.1%,-1.8,-20.1%,-19.7%
COc1ccccc1CC(=O)Nc1ccc(S(=O)(=O)N2CCCCC2)cc1,-4.2%,?,-0.1%,-16.7,?,-19.0%
CC(C)(C)C(=O)Nc1ccc(S(=O)(=O)NC2=NCCCCC2)cc1,2.9%,13.7%,-4.9%[9.24 µM],6.1,-26.7%,?
CSc1nc(N)nc2c1ncn2CC(=O)NCC1CCCO1 (stereo not given),6.1%,3.6%,11.4%,2.6,-3.1%,-10.7%
Cc1cc(NC(c2cccnc2)c2ccc3cccnc3c2O)no1 (stereo not given),?,?,?,143.4,3.66µM*,3.26µM*
O=C1CC(c2ccccc2)n2nc(NC(=O)c3ccccc3)nc2N1 (stereo not given),-7.4%,-6.6%,-1.3%,8.1,1.1%,-1.2%
Cc1nc(-n2nc(C)c(Cc3ccc4c(c3)OCO4)c2C)sc1C(=O)Nc1cccc(Cl)c1,.,.,.,.,16.4µM*,?
CC(=O)Nc1cc(-c2cccc(C(=O)NCCO)c2)cn2c(-c3cccc(C(F)(F)F)c3)cnc12,?,.,23.1µM*,-14.4,23.1µM*,18.4µM*
CC1CC(C)CN(CCCNS(=O)(=O)c2cc(Br)cc3c2N(C(=O)C2CC2)CC3)C1 (stereo not given),12.1%,-5.4%,-0.7%,-13.0,-11.0%,8.2%
CC1CCCN(C(=O)C2CCN(S(=O)(=O)c3cccc4nonc34)CC2)C1 (stereo not given),8.9%,-8.3%,4.8%,19.2,-24.2%,2.0%
Cc1nc2ncnn2c(N2CCN(S(=O)(=O)c3ccc(Br)cc3)CC2)c1C,6.7%,-11.3%,6.8%,39.0,4.61µM*,?
Cc1[nH]c2ccc(C(=O)N3CCCC3)cc2c1C,0.0%,?,-0.3%,-7.7,-1.5%,20.0%
COc1ccc(Cn2c(C3CC3)nc3ccc(NC(=O)c4cccnc4)cc3c2=O)cc1,10.3µM*,-22.5%,10.3µM*,-70.1*,10.3µM*,7.31µM*
O=C(CSC1=Nc2ccccc2C2=NC(Cc3ccccc3)C(=O)N12)Nc1cccc(Cl)c1 (stereo not given),.,.,.,.,25.9µM*,16.4µM*
CCCOc1ccc(C(=O)Nc2ccc(S(=O)(=O)NC3=NCCCCC3)cc2)cc1,-24.5%,?,-16.9%,-5.7,20.6µM*,13µM*
Cc1cc(C)cc(N2CN=c3s/c(=C\c4ccco4)c(=O)n3C2)c1,10.0%,-6.0%,8.6%,-6.8,-18.2%,-14.8%
Clc1cccc(Nc2c3c(nc4ncnn24)CCC3)c1,?,?,-2.3%,32.1,?,?
COc1cc(OC)cc(C(=O)N2CCN(Cc3ccccc3Br)CC2)c1,0.7%,-0.5%,6.8%,-7.4,-26.9%,?
NC(CSC(c1ccccc1)(c1ccccc1)c1ccc2c(c1)OCO2)C(=O)O (stereo not given),18.4µM*,.,11.6µM*,17.8,7.31µM*,?
O=C(O)c1ccc(S(=O)(=O)N2CCC(c3nc(-c4ccccc4Cl)no3)CC2)cc1,-2.8%,-2.8%,-3.7%,13.4,-1.0%,-10.5%
CCCCCCCOC(=O)C1=C(C)Nc2ncnn2C1c1cccs1 (stereo not given),-14.9%,?,-19.5%,-10.9,13µM*,?
COc1ccc2nc(NC(=S)NC(=O)c3ccco3)sc2c1,18.7%,?,17.4%,-20.3,?,-5.2%
